Several values for one entry are separate records, joined by “and”; a condition that tells them apart may be missing. Equal entries are not always repeated. Where a structure was tested more than once in an assay, its records may differ in their call. Activity calls are given as the source filed them. How the source made its calls: active means hit-call score of the fitted dose curve at least 0.9, where 1 is the maximum; inactive means score below 0.9.
Read-out: Monocyte Chemoattractant Protein-1 (MCP1), CCL2 (gene 6347)
Test: BSK_BF4T_MCP1: BioMAP Diversity Plus: BF4T Assay for Monocyte Chemoattractant Protein-1 (MCP1) Biomarker Activity (AID 2284259)
Conditions: primary human bronchial epithelial cells with fibroblasts
Method: BSK_BF4T is a cell-based, multiplexed-readout assay that uses bronchial epithelial cells and dermal fibroblasts, a human vascular primary cell, with measurements taken at 24 hours after chemical dosing in a microplate: 96-well plate.BSK_BF4T_MCP1 is an assay component measured in the BSK_BF4T assay. It measures MCP-1 antibody related to regulation of gene expression using ELISA technology.Data from the assay component BSK_BF4T_MCP1 was analyzed at the endpoint, BSK_BF4T_MCP1, in the positive analysis fitting direction relative to DMSO as the negative control and baseline of activity. Using a type of binding reporter, gain or loss-of-signal activity can be used to understand protein changes. To generalize the intended target to other relatable targets, this assay endpoint is annotated to the 'cytokine' intended target family, where the subfamily is 'chemotactic factor'.
The levels of cell surface (or secreted, indicated by the prefix "s") biomarker endpoints were measured by ELISA. Overt cytotoxicity to cells in confluent adherent cultures (all systems other than the BT system) was assessed by measuring total protein levels using sulforhodamine B (SRB) staining in parallel cultures at the time of biomarker measurements, indicated as SRB endpoints. For proliferation assays for adherent cell types, individual cell types are cultured at sub-confluence and relative cell numbers quantified by SRB staining at time points optimized for each system (48 h: 3C and CASM3C systems; 72 h: BT and HDF3CGF systems; 96 h: SAg system). SRB was performed by staining cells with 0.1% SRB after fixation with 10% TCA and reading wells at 560 nm.Viability and proliferation of PBMC (T cells) was quantified by Alamar Blue reduction for the SAg and BT systems. For PBMC viability (referred to as PBMC Cytotoxicity within the assay endpoint names), cells were plated (75,000/well in a 96-well plate) and then chemical samples added for 1 h before addition of activators, SEB and TSST-1 (20 ng/mL final concentration each). Cells were incubated for 90 h. Then, Alamar Blue (20 uL/well) (Invitrogen, Cat DAL1100) was added for 6 h, and the plates were read with a fluorescence microplate reader at 546/580 nm (excitation/emission). For PBMC proliferation, cells were plated and activated as above but incubated for only 16 h prior to addition of Alamar Blue. Plates were read after 6 h.

Structure (SMILES) | outcome | AC50
O=C(O)C=CC(F)(C(F)(F)F)C(F)(F)F | inactive | –
COC(=O)C(F)(F)C(F)(F)OC(F)(C(F)(F)F)C(F)(F)OC(F)=C(F)F (stereo not given) | inactive | 5.24 µM (active)
OCC(F)(F)OC(F)(F)C(F)(F)OC(F)(F)CO | inactive | –
OCC(F)(F)OC(F)(F)C(F)(F)OC(F)(F)C(F)(F)OC(F)(F)F | – | 44.8 µM (active) and 22.6 µM (active)
NC(=O)C(F)(F)C(F)(F)F | inactive | –
FC(F)(F)C(F)(C(F)(F)F)C(F)(F)C(F)(F)CC1CO1 (stereo not given) | inactive | –
O=C(O)C(F)(F)OC(F)(F)C(F)(F)OC(F)(F)C(=O)O | inactive | –
O=C(O)C(F)(OC(F)(F)C(F)(F)C(F)(F)F)C(F)(F)F (stereo not given) | inactive | –
OCC(F)(F)OC(F)(F)C(F)(F)OC(F)(F)C(F)(F)OC(F)(F)CO | – | 17.9 µM (active) and 22.2 µM (active)
C=CC(=O)OCC(F)(F)C(F)F | inactive | –
O=S(=O)(F)C(F)(F)C(F)(F)C(F)(F)C(F)(F)C(F)(F)C(F)(F)C(F)(F)C(F)(F)F | inactive | –
CC(O)C(F)(F)C(F)(F)F (stereo not given) | inactive | –
O=C(O)C(F)(F)OC(F)(F)C(F)(F)OC(F)(F)F | inactive | –
O=C(O)C(F)(F)C(F)(F)C(=O)O | inactive | –
